# ChEMBL document CHEMBL2218924, “A broad activity screen in support of a chemogenomic map for kinase signalling research and drug discovery” (Biochem J, 2013)
# Tests used:
# [1] = target: T1, Serine/threonine-protein kinase 17A (Homo sapiens) (UniProt Q9UEE5); conditions: at 10 µM
# T1 sequence (whole entry): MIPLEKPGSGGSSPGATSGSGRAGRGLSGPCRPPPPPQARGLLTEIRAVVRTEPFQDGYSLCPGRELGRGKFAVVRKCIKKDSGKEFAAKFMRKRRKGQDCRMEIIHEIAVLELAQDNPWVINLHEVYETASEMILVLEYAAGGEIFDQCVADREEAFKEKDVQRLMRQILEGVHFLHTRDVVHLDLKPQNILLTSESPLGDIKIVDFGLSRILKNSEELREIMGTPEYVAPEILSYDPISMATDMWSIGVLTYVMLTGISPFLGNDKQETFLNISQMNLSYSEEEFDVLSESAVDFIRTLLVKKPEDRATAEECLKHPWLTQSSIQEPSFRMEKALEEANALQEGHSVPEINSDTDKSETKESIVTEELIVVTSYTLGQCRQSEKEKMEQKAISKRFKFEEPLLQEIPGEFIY
# [2] = target: T2, Dual specificity tyrosine-phosphorylation-regulated kinase 2 (Homo sapiens) (UniProt Q92630); conditions: at 1 µM
# T2 sequence (whole entry): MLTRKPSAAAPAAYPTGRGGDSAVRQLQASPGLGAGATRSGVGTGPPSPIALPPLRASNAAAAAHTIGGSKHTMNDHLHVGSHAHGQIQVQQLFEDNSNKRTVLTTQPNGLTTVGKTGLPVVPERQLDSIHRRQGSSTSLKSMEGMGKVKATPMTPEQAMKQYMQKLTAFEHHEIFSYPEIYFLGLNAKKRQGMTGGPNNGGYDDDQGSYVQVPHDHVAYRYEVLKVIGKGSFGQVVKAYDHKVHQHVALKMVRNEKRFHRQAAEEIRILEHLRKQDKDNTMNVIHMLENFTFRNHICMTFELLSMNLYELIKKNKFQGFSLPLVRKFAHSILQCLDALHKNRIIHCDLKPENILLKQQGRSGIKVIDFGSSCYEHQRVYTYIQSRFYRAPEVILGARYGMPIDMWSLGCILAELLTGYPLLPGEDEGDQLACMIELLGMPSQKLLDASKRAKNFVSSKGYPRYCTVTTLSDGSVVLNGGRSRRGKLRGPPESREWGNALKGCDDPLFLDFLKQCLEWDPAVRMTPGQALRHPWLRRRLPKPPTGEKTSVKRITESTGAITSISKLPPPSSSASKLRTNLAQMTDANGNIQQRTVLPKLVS
# [3] = target: T2, Dual specificity tyrosine-phosphorylation-regulated kinase 2 (Homo sapiens); conditions: at 10 µM
# [4] = target: Epidermal growth factor receptor (Homo sapiens) (UniProt P00533); conditions: at 1 µM
# Epidermal growth factor receptor (Homo sapiens), sequence (P00533 whole entry): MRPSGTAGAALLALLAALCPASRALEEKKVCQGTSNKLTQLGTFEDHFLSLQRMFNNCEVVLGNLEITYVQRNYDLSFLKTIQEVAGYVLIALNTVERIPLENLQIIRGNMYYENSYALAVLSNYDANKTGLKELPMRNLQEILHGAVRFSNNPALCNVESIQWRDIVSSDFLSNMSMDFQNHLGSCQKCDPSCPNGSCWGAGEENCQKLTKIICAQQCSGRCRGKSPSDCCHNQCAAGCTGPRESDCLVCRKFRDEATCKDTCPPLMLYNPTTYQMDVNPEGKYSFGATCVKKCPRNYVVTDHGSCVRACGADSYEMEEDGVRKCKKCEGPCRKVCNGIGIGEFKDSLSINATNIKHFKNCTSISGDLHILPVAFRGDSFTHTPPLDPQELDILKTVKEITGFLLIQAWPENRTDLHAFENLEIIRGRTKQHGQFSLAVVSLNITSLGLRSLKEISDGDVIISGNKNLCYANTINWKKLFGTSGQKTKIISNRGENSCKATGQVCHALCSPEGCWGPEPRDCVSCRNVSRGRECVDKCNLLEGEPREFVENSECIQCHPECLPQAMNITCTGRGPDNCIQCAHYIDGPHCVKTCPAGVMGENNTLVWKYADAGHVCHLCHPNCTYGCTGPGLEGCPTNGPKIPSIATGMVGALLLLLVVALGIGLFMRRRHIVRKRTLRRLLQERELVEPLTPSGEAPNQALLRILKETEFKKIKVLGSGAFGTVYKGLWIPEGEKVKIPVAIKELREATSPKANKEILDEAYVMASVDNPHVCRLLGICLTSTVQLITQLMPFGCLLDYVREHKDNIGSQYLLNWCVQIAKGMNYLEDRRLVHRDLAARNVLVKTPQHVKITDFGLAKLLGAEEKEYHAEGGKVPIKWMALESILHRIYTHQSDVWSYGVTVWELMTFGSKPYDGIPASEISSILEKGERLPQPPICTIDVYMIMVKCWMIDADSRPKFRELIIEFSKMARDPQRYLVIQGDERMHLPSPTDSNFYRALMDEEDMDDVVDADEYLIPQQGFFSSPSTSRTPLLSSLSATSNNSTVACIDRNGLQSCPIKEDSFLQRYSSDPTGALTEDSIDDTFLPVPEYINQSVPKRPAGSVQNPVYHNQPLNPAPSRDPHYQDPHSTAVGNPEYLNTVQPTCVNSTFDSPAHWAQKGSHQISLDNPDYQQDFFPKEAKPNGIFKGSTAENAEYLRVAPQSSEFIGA
# [5] = target: Epidermal growth factor receptor (Homo sapiens) (UniProt P00533); conditions: at 10 µM
# [6] = target: T3, Ephrin type-A receptor 1 (Homo sapiens) (UniProt P21709); conditions: at 1 µM
# T3 sequence (whole entry): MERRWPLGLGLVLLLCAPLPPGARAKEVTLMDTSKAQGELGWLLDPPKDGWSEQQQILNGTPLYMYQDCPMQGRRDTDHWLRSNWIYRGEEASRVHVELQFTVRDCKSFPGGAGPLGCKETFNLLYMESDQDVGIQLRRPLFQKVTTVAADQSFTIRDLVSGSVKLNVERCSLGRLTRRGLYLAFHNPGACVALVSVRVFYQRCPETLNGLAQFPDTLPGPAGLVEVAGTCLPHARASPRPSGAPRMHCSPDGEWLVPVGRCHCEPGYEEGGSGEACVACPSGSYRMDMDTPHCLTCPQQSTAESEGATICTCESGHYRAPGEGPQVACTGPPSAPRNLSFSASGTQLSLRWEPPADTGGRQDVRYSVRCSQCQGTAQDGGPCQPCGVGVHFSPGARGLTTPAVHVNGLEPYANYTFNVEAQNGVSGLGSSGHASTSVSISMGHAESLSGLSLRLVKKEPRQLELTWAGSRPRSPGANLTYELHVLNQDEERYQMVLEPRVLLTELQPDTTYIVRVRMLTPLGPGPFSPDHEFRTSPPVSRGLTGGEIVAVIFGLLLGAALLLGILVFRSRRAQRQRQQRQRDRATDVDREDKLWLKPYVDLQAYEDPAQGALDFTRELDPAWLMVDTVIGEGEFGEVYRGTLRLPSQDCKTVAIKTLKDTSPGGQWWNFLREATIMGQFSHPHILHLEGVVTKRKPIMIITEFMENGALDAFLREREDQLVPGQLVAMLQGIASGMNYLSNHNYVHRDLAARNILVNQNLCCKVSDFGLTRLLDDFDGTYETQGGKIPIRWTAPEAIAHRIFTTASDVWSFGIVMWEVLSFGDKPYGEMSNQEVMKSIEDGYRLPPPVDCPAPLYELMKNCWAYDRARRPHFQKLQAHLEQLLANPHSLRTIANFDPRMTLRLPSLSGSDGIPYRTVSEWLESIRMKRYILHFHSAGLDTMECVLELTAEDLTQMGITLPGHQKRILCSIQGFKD
# [7] = target: T3, Ephrin type-A receptor 1 (Homo sapiens); conditions: at 10 µM
# [8] = target: Ephrin type-A receptor 2 (Homo sapiens) (UniProt P29317); conditions: at 1 µM
# Ephrin type-A receptor 2 (Homo sapiens), sequence (P29317 whole entry): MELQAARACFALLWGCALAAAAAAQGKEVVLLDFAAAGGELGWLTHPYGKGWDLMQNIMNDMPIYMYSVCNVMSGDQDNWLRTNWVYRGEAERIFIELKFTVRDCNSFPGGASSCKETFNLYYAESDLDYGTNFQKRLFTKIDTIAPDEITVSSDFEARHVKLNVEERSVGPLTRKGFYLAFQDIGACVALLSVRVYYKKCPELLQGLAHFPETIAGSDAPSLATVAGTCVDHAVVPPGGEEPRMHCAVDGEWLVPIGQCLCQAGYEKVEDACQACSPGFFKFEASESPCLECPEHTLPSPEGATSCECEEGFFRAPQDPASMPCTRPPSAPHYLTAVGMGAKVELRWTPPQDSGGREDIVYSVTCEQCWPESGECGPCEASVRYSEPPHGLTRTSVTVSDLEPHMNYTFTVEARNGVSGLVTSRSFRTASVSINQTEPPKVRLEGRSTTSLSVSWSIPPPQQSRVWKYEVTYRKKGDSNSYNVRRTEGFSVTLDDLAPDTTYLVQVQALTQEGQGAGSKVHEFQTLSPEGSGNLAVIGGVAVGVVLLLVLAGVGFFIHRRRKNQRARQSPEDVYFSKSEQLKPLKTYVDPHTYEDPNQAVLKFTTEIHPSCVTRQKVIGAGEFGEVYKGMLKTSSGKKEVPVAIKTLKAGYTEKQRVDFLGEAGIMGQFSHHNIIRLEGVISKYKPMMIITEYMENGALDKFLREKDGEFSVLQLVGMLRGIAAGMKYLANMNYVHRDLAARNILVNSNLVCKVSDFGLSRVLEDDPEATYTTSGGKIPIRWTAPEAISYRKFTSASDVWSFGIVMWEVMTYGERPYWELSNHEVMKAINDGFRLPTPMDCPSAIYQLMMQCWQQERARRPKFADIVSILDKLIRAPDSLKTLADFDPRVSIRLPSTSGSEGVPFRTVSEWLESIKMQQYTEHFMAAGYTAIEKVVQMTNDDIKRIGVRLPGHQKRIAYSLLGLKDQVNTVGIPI
# [9] = target: Ephrin type-A receptor 2 (Homo sapiens) (UniProt P29317); conditions: at 10 µM
# [10] = target: T4, Ephrin type-A receptor 3 (Homo sapiens) (UniProt P29320); conditions: at 1 µM
# T4 sequence (whole entry): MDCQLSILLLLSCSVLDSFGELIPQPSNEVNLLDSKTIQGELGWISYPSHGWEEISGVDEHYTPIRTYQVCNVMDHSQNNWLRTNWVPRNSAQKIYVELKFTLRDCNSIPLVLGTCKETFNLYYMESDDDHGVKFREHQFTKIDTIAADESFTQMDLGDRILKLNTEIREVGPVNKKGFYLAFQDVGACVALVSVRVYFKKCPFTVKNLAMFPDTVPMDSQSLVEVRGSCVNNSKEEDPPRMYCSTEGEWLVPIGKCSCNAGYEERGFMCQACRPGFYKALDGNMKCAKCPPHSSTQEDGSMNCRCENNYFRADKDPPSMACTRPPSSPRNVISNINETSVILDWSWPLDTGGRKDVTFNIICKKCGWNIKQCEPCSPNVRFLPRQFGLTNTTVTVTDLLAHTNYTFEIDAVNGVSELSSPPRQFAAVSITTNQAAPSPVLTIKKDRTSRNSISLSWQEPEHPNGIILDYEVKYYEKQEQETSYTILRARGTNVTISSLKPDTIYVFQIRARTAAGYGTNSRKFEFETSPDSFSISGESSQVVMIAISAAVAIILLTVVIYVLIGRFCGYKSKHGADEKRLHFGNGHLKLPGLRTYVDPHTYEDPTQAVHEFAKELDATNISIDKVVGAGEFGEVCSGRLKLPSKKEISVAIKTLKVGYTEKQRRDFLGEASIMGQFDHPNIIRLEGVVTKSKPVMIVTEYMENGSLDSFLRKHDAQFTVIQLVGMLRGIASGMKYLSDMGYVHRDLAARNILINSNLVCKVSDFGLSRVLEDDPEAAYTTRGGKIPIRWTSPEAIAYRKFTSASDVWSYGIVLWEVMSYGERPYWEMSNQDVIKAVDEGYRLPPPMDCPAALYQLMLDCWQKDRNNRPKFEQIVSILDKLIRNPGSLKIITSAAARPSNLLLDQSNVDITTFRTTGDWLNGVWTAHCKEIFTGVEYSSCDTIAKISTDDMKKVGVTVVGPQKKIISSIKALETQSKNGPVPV
SMILES,residual activity [1],residual activity [2],residual activity [3],residual activity [4],residual activity [5],residual activity [6],residual activity [7],residual activity [8],residual activity [9],residual activity [10]
Cn1c2ccccc2c2c3c(c4c5ccccc5n(CCC#N)c4c21)CNC3=O,36%,76%,66%,–,–,–,–,–,–,–
COc1cc2ncnc(Nc3cccc(Cl)c3)c2cc1OC,48%,–,–,-5%,-3%,42%,7%,89%,37%,–
NC(=O)c1cccc(-c2cc(Nc3ccc(OC(F)(F)F)cc3)ncn2)c1,145%,–,91%,–,–,–,96%,–,–,–
CSc1nc(-c2ccc(F)cc2)c(-c2ccnc(NC(C)c3ccccc3)c2)[nH]1 (stereo not drawn),72%,–,86%,–,–,101%,78%,87%,–,–
Nc1ncnc2[nH]nc(Nc3ccc(F)cc3)c12,16%,79%,30%,–,–,43%,–,–,50%,–
O=c1cc(N2CCOCC2)oc2c1ccc1ccccc12,71%,97%,65%,–,–,91%,87%,–,95%,92%
O=C(Nc1ccc(Cl)cc1)c1ccccc1NCc1ccncc1,99%,–,–,–,–,–,–,–,–,–
O=C1NC(=O)c2c1c1c3ccccc3[nH]c1n1cncc21,6%,68%,57%,–,–,74%,50%,87%,86%,91%
O=C1Cc2c([nH]c3ccc([N+](=O)[O-])cc23)-c2ccccc2N1,7%,54%,71%,–,–,109%,103%,–,–,–
O=C(O)/C=C/c1cc(Br)c(Br)c(Br)c1Br,39%,92%,38%,–,–,104%,91%,–,–,101%
O=C1C(Cl)=C(N2C(=O)CCC2=O)C(=O)c2ccccc21,82%,100%,92%,–,–,–,84%,93%,–,85%
O=c1cc(N2CCNCC2)oc2c(-c3ccccc3)cccc12,66%,87%,94%,–,–,91%,100%,99%,97%,91%
CCN(CC)CCNC(=O)c1c(C)[nH]c(/C=C2\C(=O)Nc3ccc(Cl)cc32)c1C,2%,78%,37%,–,–,82%,37%,–,73%,–
O=C(c1cc2cc(O)ccc2[nH]1)c1cc2cc(O)ccc2[nH]1,2%,81%,47%,–,–,83%,47%,–,–,–
c1ccc(-c2cnc(Nc3ccc(OCCN4CCCC4)cc3)s2)cc1,4%,–,62%,–,–,77%,60%,–,–,104%
Fc1ccc(-c2nc3n(c2-c2ccncc2)CCS3)cc1,91%,–,91%,–,–,–,–,99%,87%,–

SMILES,residual activity [1],residual activity [2],residual activity [3],residual activity [4],residual activity [5],residual activity [6],residual activity [7],residual activity [8],residual activity [9],residual activity [10]
Nc1nccc(-c2c(-c3ccc(F)cc3)ncn2C2CCNCC2)n1,21%,83%,40%,–,84%,119%,45%,–,–,–
O=C(Nc1nc2ccccc2n1CCN1CCOCC1)c1cccc([N+](=O)[O-])c1,53%,102%,88%,–,–,80%,123%,–,–,104%
O=C1Cc2c([nH]c3ccc(Br)cc23)-c2ccccc2N1,39%,92%,45%,–,–,91%,78%,–,–,83%
Nc1n[nH]c2nc3ccccc3nc12,50%,92%,41%,–,–,87%,83%,–,–,98%
N#Cc1c(NC(=O)c2cccc3ccccc23)sc2c1CCCC2,134%,–,–,–,–,–,–,–,–,–
Nc1ncnc2c1c(-c1ccc(Oc3ccccc3)cc1)cn2C1CCCC1,104%,91%,82%,–,–,72%,18%,100%,55%,101%
N#C/C(=C1/Nc2ccccc2S1)c1ccnc(NCCc2cccnc2)n1,37%,19%,2%,–,–,–,–,–,–,–
COc1cc2nccc(Oc3ccc(NC(=S)NC(=O)c4ccccc4C)cc3)c2cc1OC,92%,–,91%,–,–,46%,24%,91%,55%,98%
COc1ccc(-c2cnc3c(-c4ccsc4)cnn3c2)cc1,98%,100%,94%,–,–,–,–,–,–,–
O=C1Nc2ccc(Cl)cc2/C1=C/c1cc(Cl)c(O)c(Cl)c1,17%,83%,70%,–,–,84%,87%,99%,76%,91%
Oc1cccc(-c2nc(N3CCOCC3)c3oc4ncccc4c3n2)c1,86%,94%,98%,119%,119%,91%,–,–,–,–
CCCCc1c(-c2ccc(O)cc2)[nH]c2nccnc12,44%,85%,34%,–,–,29%,47%,82%,60%,72%
CC(C)(C)n1nc(Cc2cccc3ccccc23)c2c(N)ncnc21,103%,109%,99%,–,–,7%,-1%,33%,1%,63%
Nc1ncnc2c1cnn2-c1ccccc1,68%,85%,44%,–,–,85%,88%,–,–,100%
COc1ccc(COc2ccc(Cc3cnc(N)nc3N)cc2OC)cc1,–,–,–,–,114%,–,–,–,–,–
O=c1c(-c2ccc(F)cc2)c(-c2ccncc2)[nH]n1-c1ccc(Cl)cc1,–,–,–,–,6%,–,–,–,–,–
